Several values for one entry are separate records, joined by “and”; a condition that tells them apart may be missing. Identical values can stand only once. The campaign covered roughly 5,500 compounds. About 2,000 (36%) were called active. Another 18% or so got no clear call; they are omitted. Rule as the data show it: active = normalized growth mostly below about 0.91 (no sharp cut-off); inconclusive = no clear call, values can overlap the other calls; inactive = mostly above about 0.92. The list shows a part of the results.
Experiment: chemical genetic growth profiling, strain panel (AID 1159580);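 also: tested at 20 µM; growth read once vehicle control cultures reached saturation at 30 °C; 1 = growth at the plate median or of vehicle wells; lower values mean less growth of the strain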
Details: S. cerevisiae deletion strains, growth OD

Measured: normalized growth

CC(=O)O[C@H]1C[C@@]2(C)[C@@H](C[C@@H](O)C3[C@]2(C)CC[C@H]2[C@H](C)[C@H](O)CC[C@]32C)/C1=C(/CCC=C(C)C)C(=O)O (stereo partly drawn)
inactive: locus YAL013W, strain DEP1, hits give low values 1.02 | locus YAL021C, strain ccr4, hits give low values 1.02 | locus YAL026C, strain drs2, hits give low values 1.01 | locus YAL030W, strain snc1, hits give low values 1.03 | locus YBL061C, strain skt5, hits give low values 1.04 | locus YBR009C, strain hhf1, hits give low values 1.02 | locus YBR021W, strain FUR4, hits give low values 1.04 | locus YBR023C, strain chs3, hits give low values 1.04 | locus YBR171W, strain sec66, hits give low values 1.01 | locus YBR229C, strain ROT2, hits give low values 1.01 | locus YBR231C, strain swc5, hits give low values 0.988 | locus YBR279W, strain paf1, hits give low values 1.03 | locus YCL011C, strain gbp2, hits give low values 1.01 | locus YCL016C, strain dcc1, hits give low values 1.05 | locus YCL029C, strain bik1, hits give low values 1.03 | locus YCL061C, strain MRC1, hits give low values 1.02 | locus YCL069W, strain vba3, hits give low values 1.01 | locus YCR088W, strain abp1, hits give low values 1.01 | locus YDL005C, strain med2, hits give low values 1.04 | locus YDL035C, strain GPR1, hits give low values 0.989 | locus YDL040C, strain nat1, hits give low values 1.02 | locus YDL074C, strain BRE1, hits give low values 1.03 | locus YDL101C, strain DUN1, hits give low values 1.01 | locus YDL134C, strain PPH21, hits give low values 1 | locus YDL185W, strain tfp1, hits give low values 1.01 | locus YDL192W, strain arf1, hits give low values 1.03 | locus YDR001C, strain nth1, hits give low values 1 | locus YDR069C, strain doa4, hits give low values 1.03 | locus YDR101C, strain arx1, hits give low values 1.02 | locus YDR137W, strain rgp1, hits give low values 1 | locus YDR150W, strain NUM1, hits give low values 1.02 | locus YDR159W, strain sac3, hits give low values 0.989 | locus YDR162C, strain NBP2, hits give low values 1 | locus YDR195W, strain ref2 1.03 | locus YDR297W, strain sur2, hits give low values 1.02 | locus YDR318W, strain mcm21, hits give low values 1.03 | locus YDR334W, strain swr1, hits give low values 1.02 | locus YDR335W, strain msn5, hits give low values 1.04 | locus YDR388W, hits give low values 1.04 | locus YDR392W, strain spt3, hits give low values 0.998 | locus YDR502C, strain sam2, hits give low values 1.04 | locus YEL003W, strain gim4, hits give low values 0.998 | locus YEL037C, strain rad23, hits give low values 1 | locus YEL061C, strain CIN8 (second series), hits give low values 1.01 | locus YEL061C, strain CIN8, hits give low values 1.01 | locus YER015W, strain faa2, hits give low values 1.03 | locus YER016W, strain bim1, hits give low values 1.01 | locus YER110C, hits give low values 1.02 | locus YER111C, strain swi4, hits give low values 1.03 | locus YER155C, strain BEM2 (second series), hits give low values 1.01 | locus YER155C, strain BEM2, hits give low values 1.01 | locus YER167W, strain BCK2, hits give low values 1.02 | locus YFR010W, strain ubp6, hits give low values 1.02 | locus YGL078C, strain dbp3, hits give low values 1.04 | locus YGL086W, strain mad1, hits give low values 1.01 | locus YGL167C, strain pmr1, hits give low values 1.02 | locus YGL173C, strain kem1, hits give low values 1.01 | locus YGL227W, strain vid30, hits give low values 1.01 | locus YGL240W, strain doc1, hits give low values 1.01 | locus YGL248W, strain PDE1, hits give low values 1.01 | locus YGL253W, strain hxk2, hits give low values 1.01 | locus YGR078C, strain PAC10, hits give low values 1.02 | locus YGR135W, strain pre9, hits give low values 1.06 | locus YGR229C, strain SMI1, hits give low values 1.02 | locus YGR252W, strain gcn5, hits give low values 1.02 | locus YHR013C, strain ard1, hits give low values 1.08 | locus YHR027C, strain rpn1, hits give low values 1.03 | locus YHR030C, strain SLT2, hits give low values 1.02 and 0.951 | locus YHR079C, strain IRE1 (second series), hits give low values 1.01 | locus YHR079C, strain IRE1, hits give low values 0.959 | locus YHR094C, strain hxt1, hits give low values 1.03 | locus YHR129C, strain ARP1, hits give low values 1.01 | locus YHR142W, strain chs7, hits give low values 1.04 | locus YHR200W, strain rpn10, hits give low values 1.05 | locus YIL066C, strain RNR3, hits give low values 1.01 | locus YIL073C, strain SPO22, hits give low values 1.03 | locus YIL125W, strain kgd1, hits give low values 1.03 | locus YIR030C, strain dcg1, hits give low values 1.04 | locus YJL092W, strain hpr5, hits give low values 1.01 | locus YJL095W, strain BCK1 (second series), hits give low values 1.03 | locus YJL095W, strain BCK1, hits give low values 1.03 and 0.977 | locus YJL115W, strain asf1, hits give low values 1.03 | locus YJL129C, strain trk1, hits give low values 1.03 | locus YJL134W, strain LCB3, hits give low values 1.01 | locus YJL154C, strain vps35, hits give low values 0.993 | locus YJL164C, strain tpk1, hits give low values 1.06 | locus YJL166W, strain qcr8, hits give low values 1.08 | locus YJL168C, strain set2, hits give low values 1.02
